What is called inhibition is the drop in the measured response relative to a control, in per cent.

From PubChem BioAssay AID1866 (The Scripps Research Institute Molecular Screening Center, 2009) come the findings set out here.

In all, about 1,300 compounds went through this assay and about 40 (3%) were called active. These entries were drawn from the full list. A number with no mark means an inactive call.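 The calls were made as follows: active = inhibition above that campaign's mean inhibition plus 3 SD (cut at about 0.46% in these data); inactive = the rest.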

The target in this test is Beta-lactamase TEM (Escherichia coli) (UniProt P62593). In words: TEM-1 serine beta-lactamase inhibitors, counter-screen for VIM-2 inhibitor project, biochemical, epi-absorbance, HTS (AID 1866).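 Also: 0% = TEM-1 with DMSO and 100% = TEM-1 with 100 µM potassium clavulanate.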 As to conditions: Purified TEM-1, nitrocefin hydrolysis, epi-absorbance fluorescence; at 5.6 µM; active compounds read high. A general note: A counterscreen serves to expose hits that act by an unwanted route or on another target.
Chain of Beta-lactamase TEM (Escherichia coli) (P62593 whole entry, looked up): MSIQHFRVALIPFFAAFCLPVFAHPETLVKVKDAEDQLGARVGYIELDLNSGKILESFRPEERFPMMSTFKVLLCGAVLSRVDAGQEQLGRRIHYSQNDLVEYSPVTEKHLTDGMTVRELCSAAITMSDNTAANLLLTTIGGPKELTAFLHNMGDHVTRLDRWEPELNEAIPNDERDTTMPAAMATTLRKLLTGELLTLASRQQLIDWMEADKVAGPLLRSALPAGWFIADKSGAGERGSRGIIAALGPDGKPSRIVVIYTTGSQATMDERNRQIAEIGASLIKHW
Regarding `COc1ccc(CCn2c(=N)c(C(=O)NCC3CCCO3)cc3c(=O)n4cccc(C)c4nc32)cc1OC` (configuration not stated), the inhibition is -5.02%.
To `Cc1nc2ccccc2c2oc(C(=O)NCCCN3CCC(C)CC3)cc12` belongs -6.75%; to `CNC(=O)c1ccsc1NC(=O)c1ccc(S(=O)(=O)N2CCOCC2)cc1`, -7.75%.
Then `Fc1ccc(-c2ccc(CNCc3ccccn3)o2)cc1Cl`, with -5.72%; and `CCN(CC)c1ccc2cc(C(N)=O)/c(=N\NC(=O)c3ccncc3)oc2c1`, with -8.43%; and `O=C(COc1cc2oc(=O)c3c(c2cc1Cl)CCC3)NCCCN1CCOCC1`, with -0.53%.
For the molecule `CCN1CCN(CCNC(=O)c2ccc3c(c2)NC(=O)/C(=C\c2ccc(OC)c(OC)c2)S3)CC1`, the inhibition was -9.31%.
Then `COc1ccc(-c2nn3c(-c4ccccc4)nnc3s2)cc1OC`, with -11.4%; and `CCOC(=O)N1CCN(C(=O)C2CCN(c3ncnc4c3sc3cccc(F)c34)CC2)CC1`, with -5.6%; and `CCN(CC)CCOc1ccc2c(c1)C(=NNC(=O)c1ccccn1)c1cc(OCCN(CC)CC)ccc1-2`, with -8.91%.
Take `COc1ccc(Nc2cc(C)nc(-n3nc(C)cc3C)n2)cc1`: the inhibition was -7.46%.
Turning to `NC(=O)C1CCN(C(=O)COc2ccc3c4c(c(=O)oc3c2)CCC4)CC1`, the inhibition is -5.63%.
Then `Cn1c(-c2sccc2OCc2cccc(C(F)(F)F)c2)n[nH]c1=S`, with -7.73%; and `CCOc1cc(/C=C2\SC(N3CCCCC3)=NC2=O)ccc1O`, with -8.67%.
To `COC(=O)c1c(NC(=O)c2ccc(S(=O)(=O)N3CCOCC3)cc2)sc2c1CCN(C(C)C)C2` belongs -6.47%.
To `Cc1ccc(Cl)cc1-c1ccc(/C=N/n2cnnc2)o1` belongs -6.18%; to `CCN1CCCC1CNC(=O)c1cc2c(=O)n(C)c3ccccc3c2n1C` (configuration not stated), -6.31%.
Take `COc1ccc(Cc2nnc(NS(=O)(=O)Cc3ccccc3)s2)cc1`: the inhibition is -3.28%.
Then `Cc1cc(NCc2ccco2)n2c(nc3ccccc32)c1C#N`, with -6.6%; and `CC(=O)c1ccc(-c2ccc(Cn3c(C)nc4cc(N)c(C)nc43)cc2)cc1`, with -6.56%; and `CC(NS(=O)(=O)c1ccccc1)c1n[nH]c(=S)n1-c1ccccc1` (configuration not stated), with -5.56%.
`O=C1Nc2cc(C(=O)N3CCC(N4CCCCC4)CC3)ccc2S/C1=C\c1ccccc1`: the inhibition was -5.79%.
As to `CCc1cc(=O)oc2cc(C)cc(OCC(=O)N3CCC[C@@H]3C(=O)O)c12`, the inhibition is -5.9%.
To `O=C(NC(=S)Nc1ccccc1C(=O)O)c1ccc(-c2ccc(Br)cc2)o1` belongs -8.31%; to `CN(C)CCNc1ccc(-c2n[nH]c(=O)c3ccccc23)cc1[N+](=O)[O-]`, -7.17%.
Take `Cc1cc(-c2ccc(/C=N/n3cnnc3)o2)c([N+](=O)[O-])cc1C`: the inhibition is -5.24%.
Take `C=CCn1c(-c2ccccc2OCC)n[nH]c1=S`: the inhibition was -3.6%.
Then `CC(C)(C)CC(=O)Nc1nnc(SCC(=O)NCc2cccs2)s1`, with -5.92%; and `CCOc1cc(/C=C2\SC(N3CCCC(C)C3)=NC2=O)ccc1O` (configuration not stated), with -1.56%.
On to `O=c1[nH]c(-c2ccccc2)c(-c2ccccc2)[nH]1`, for which the inhibition is -4.67%.
As for `COc1nc(N=C(N)N)nc2c(C)cccc12`, the inhibition was -4.69%.
On to `CN1CCN(c2ccc(NC(=O)c3ccc4c(c3)[nH]c(=O)n4Cc3ccc(F)cc3)cc2)CC1`, for which the inhibition was -7.55%.
To `CC1CCCC(C)N1CCCNC(=O)c1cc2c(=O)n(C)c3ccccc3c2n1C` (configuration not stated) belongs -6.6%; to `Cn1c2ccccc2c(=O)c2c(O)cccc21`, -0.94%.
To `CCCc1ccc(OCCNC(=O)c2ccco2)cc1` belongs -6.4%; to `COC(=O)c1ccc(-c2noc(CN(Cc3ccccn3)CC3CCCO3)n2)cc1` (configuration not stated), -7.22%.
To `COc1cc(/C=N/Nc2nn3cnnc3c3ccccc23)cc(OC)c1OC` belongs -3.82%; to `COc1cc(NC(=O)C2=C(C)OCCS2)c(Cl)cc1C(=O)NCCN1CCN(C)CC1`, -9.7%; to `Nc1nnc2c(C(F)(F)F)nc3ccccc3n12`, -1.12%.
As for `Cc1cc(C)c2nc3nc(C)cc(C)c3c(N)c2c1`, the inhibition was -4.56%.
Then `CCC1CCCCN1CCCNC(=O)c1cc2c(Cl)nc3ccccc3c2s1` (configuration not stated), with -6.12%; and `Clc1cc(-c2ccc(/C=N/n3cnnc3)o2)ccc1Br`, with -5.72%; and `CCN1CCN(C(=O)Cn2nc(C)n3c(cc4c(OC)cccc43)c2=O)CC1`, with -7.04%.
Then `Cn1c(=O)c2c(nc(N3CCOCC3)n2CCNC2=NCCC2)n(C)c1=O`, with -4.49%; and `COc1ccc(/C=N/N(C)C2=NS(=O)(=O)c3ccccc32)cc1OC`, with -6.76%; and `COc1cc(-c2nn3c(-c4cccc(C)c4)nnc3s2)cc(OC)c1OC`, with -6.23%.
Then `Cc1cccn2c(=O)c(C=O)c(Nc3ccc(S(N)(=O)=O)cc3)nc12`, with -4.52%.
For the molecule `O=C(NCCCN1CCOCC1)c1cnn2c(-c3ccccc3)cc(-c3ccccc3)nc12`, the inhibition was -5.7%.
To `CCOCCCNc1c(CC)c(C)c(C#N)c2nc3ccccc3n12` belongs -5.82%; to `Cc1ccc2nc(C)c3c(c2c1)N(c1ccccc1)CC3`, -5.53%.
To `Nc1cccc2c1C(=O)N(Cc1nnc(-c3ccccc3Br)o1)C2=O` belongs -0.93%; to `Cc1cc([N+](=O)[O-])c(-c2ccc(/C=N/n3cnnc3)o2)cc1Cl`, -6.25%.
